Screens: PubChem, several laboratories
This is a sample that favours compounds with a hit; in the whole collection about 4.1% have one here.
MazF activator: activators of E. coli MazEF toxin-antitoxin RNase | FAM/BHQ RNA-DNA oligo cleavage fluorescence, 5 h | activation, % at 20 µM | actives 0.32% (n = 350,000) | AID 504720; in the data active = activation above about 50%
Target sequence (P0AE70 whole entry, looked up): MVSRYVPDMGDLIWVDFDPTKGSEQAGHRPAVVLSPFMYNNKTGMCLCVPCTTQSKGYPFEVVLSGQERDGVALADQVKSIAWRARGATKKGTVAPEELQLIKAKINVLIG
BoNT A protease: inhibitors of Botulinum neurotoxin A light chain protease; multiplex microsphere protease substrate cleavage, flow cytometry; inhibition, % at 10 µM; actives 0.17% (n = 360,000); note: plate controls were buffer without enzyme for full effect and enzyme alone for no effect
Bead autofluor: counter-screen for toxin protease inhibitors: compound fluorescence. compound autofluorescence counterscreen, microsphere flow cytometry; hits give high values. fluorescence intensity (no concentration beside the values). actives 3.1% (n = 360,000); in the data active = fluorescence intensity above about 16000; inconclusive = no clear call, values can overlap the other calls
Anthrax LF inh2: inhibitors of Bacillus anthracis lethal factor protease; AID 588501; inhibition, % at 10 µM; multiplex microsphere protease cleavage assay, LF; P15917; actives 0.12% (n = 360,000); note: plate controls were buffer without enzyme for full effect and enzyme alone for no effect
DUSP3 inh: DUSP3 (human) phosphatase inhibition | recombinant VHR phosphatase, pNPP absorbance | inhibition, % at 13.3 µM | actives 0.52% (n = 290,000) | AID 1654; in the data active = inhibition above about 50%
Target sequence (P51452 whole entry, looked up): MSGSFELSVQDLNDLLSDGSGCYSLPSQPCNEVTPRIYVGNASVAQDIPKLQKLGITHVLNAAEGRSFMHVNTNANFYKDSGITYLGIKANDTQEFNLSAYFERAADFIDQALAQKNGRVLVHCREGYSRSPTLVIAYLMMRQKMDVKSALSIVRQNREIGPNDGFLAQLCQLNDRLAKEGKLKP
BoNT-F LC inh: BoNT F light chain protease inhibition; AID 588497; Multiplex microsphere protease cleavage assay, flow cytometry; actives 0.22% (n = 360,000); inhibition, % at 10 µM; in the data active = inhibition above about 35%, passing the limit was not always enough; inconclusive = no clear call, values can overlap the other calls; note: plate controls were buffer without enzyme for full effect and enzyme alone for no effect
* = called active by the depositor; ? = inconclusive; · = not tested or not shown. Cut-off read from the data, not from the text of the source, unless noted: active = inhibition above about 30%; inconclusive = no clear call, values can overlap the other calls; inactive = below that.

SMILES | MazF activator | BoNT A protease | Bead autofluor | Anthrax LF inh2 | DUSP3 inh | BoNT-F LC inh
CCc1nc(OCCN(CC)CC)c2oc3ccccc3c2n1 | 2 | 0 | 6107 | 1 | 11 | -8
Cc1ccc(C)c(Cc2c(C)nc3c(C(=O)NCc4ccc5c(c4)OCO5)cnn3c2C)c1 | · | · | · | · | 12 | ·
COc1ccc(C(=O)NC(=S)Nc2ccc(Cl)c(C(=O)O)c2)cc1 | 4 | 0 | 5384 | 0 | -3 | -7
COc1ccccc1NC(=S)NCc1ccc2c(c1)cc(C)n2C | 12 | 33* | 2036 | -75 | 10 | -120
COc1ccccc1CN(C(=O)c1cnccn1)C(C(=O)NC1CCCCC1)c1cc(OC)c(OC)c(OC)c1 (stereo not drawn) | 5 | -3 | 3885 | -12 | -29 | -3
CCOc1cc(CNCc2ccncc2)cc(Br)c1OCc1ccc(F)cc1 | -12 | -1 | 20403* | -5 | 7 | -12
O=C(CSc1nc2ccccc2c(=O)n1CC1CCCO1)NCC1CCCO1 (stereo not drawn) | 3 | ? | 17453* | -8 | 15 | 8
O=C(N/N=C/c1cccc([N+](=O)[O-])c1)c1cccc2cc[nH]c12 | 18 | -3 | 2125 | -1 | 52* | -18
O=C1NC(=O)C2(Cc3ccccc3N3CCCC32)C(=O)N1c1ccc(Cl)cc1 (stereo not drawn) | -1 | · | · | · | 2 | ·
O=c1[nH]c(CSc2nnc(-c3ccncc3)n2Cc2ccco2)nc2ccccc12 | 1 | ? | 22482* | -1 | 33 | -4
COc1ccc(C2Nc3cccc4cccc(c34)N2)cc1 | 7 | 0 | 2309 | -2 | 28 | -9
Cc1cnc(C(=O)OCC(=O)N2C(C)CCCC2C)cn1 (stereo not drawn) | 2 | -1 | 3614 | -1 | · | -7
CCCN(CCC)S(=O)(=O)c1ccc(C(=O)OCCN2C(=O)c3cccc4c(N5CCOCC5)ccc(c34)C2=O)cc1 | -540 | 37* | 10692 | 37* | -17 | 32
Cn1c(SCc2nc(-c3ccc(Cl)cc3)no2)nnc1-c1cccs1 | -9 | 2 | 15475 | -2 | 19 | 1
CC1CCN(CCCNC(=O)CN2C(=O)CSc3ccc(S(=O)(=O)N4CCC(C)CC4)cc32)CC1 | 12 | -1 | 6036 | -3 | 18 | 1
CC1(C)OC(=O)C2=C(C[C@@H](CCc3ccccc3)O[C@H]2C2CCCC2)O1 | · | 0 | 6060 | 4 | · | 7
COc1cc(C(=O)N2CCN(C(=O)c3ccco3)CC2)c([N+](=O)[O-])cc1OC | 2 | 0 | 4634 | -7 | 5 | -5
CCC(=O)c1ccc(OCC(=O)OCC(=O)NC2CCCCCCC2)cc1 | 1 | -1 | 5577 | -4 | -9 | -3
CC1CCCCC12NC(=O)N(CC(=O)NC(=O)NCc1ccco1)C2=O (stereo not drawn) | -5 | 1 | 22867* | -2 | 19 | -2
COc1ccccc1C(=O)NCCn1cc(SCC(=O)Nc2cc(C)on2)c2ccccc21 | 3 | ? | 16999* | -4 | -8 | -2
Cc1cc(/C=C(\C#N)C(=O)Nc2ccccc2)c(C)n1-c1ccc2c(c1)OCO2 | -9 | -4 | 20884* | -2 | -14 | -9
N#C/C(=C\C=C\c1ccccc1)C(=O)Nc1ccccc1 | -2 | 0 | 2676 | 1 | -7 | -1
CCCNS(=O)(=O)c1ccc(OCC(=O)OC)cc1 | 7 | -1 | 24397* | 1 | 32 | -3
C=CCn1c(SCCOC)nc2c1c(=O)[nH]c(=O)n2C | -2 | 0 | 5617 | -4 | 13 | -1
Clc1cccc(N/N=C(\Cc2nc3ccccc3[nH]2)c2ccccc2)c1 | 72* | 2 | 10327 | 4 | 24 | 17
SMILES | MazF activator | BoNT A protease | Bead autofluor | Anthrax LF inh2 | DUSP3 inh | BoNT-F LC inh
C[C@@]12C(=O)Nc3ccccc3C(=O)N1[C@H]1c3cc(Br)ccc3OC[C@@H]1[C@@H]2c1ccccc1 | 3 | 0 | 4092 | -4 | · | -4
CC(=O)OCc1c(C(F)(F)F)nn(C)c1Oc1cccc(C(F)(F)F)c1 | -2 | 0 | 16385* | -1 | 4 | 1
Cc1cc(NC(=O)CSc2nc(-c3ccc(Cl)cc3)cs2)no1 | 77* | ? | 20504* | -2 | 18 | -4
CCOC(=O)c1c(NC(=O)CCNCc2ccco2)sc2c1CCC2 | 6 | · | · | · | -3 | ·
CCOC(=O)C1CCCN(C(=O)COC(=O)c2cccs2)C1 (stereo not drawn) | 10 | 0 | 3106 | 1 | · | 5
O=C(Nc1ccccc1)NC1(C(=O)NCc2ccco2)CCCCC1 | 3 | -3 | 17118* | -8 | 3 | -6
CCN(CC)S(=O)(=O)c1cccc(C(=O)Nc2ccc3c(c2)OCO3)c1 | -7 | 0 | 4116 | -10 | 4 | -6
Cc1nc(NC(=O)c2cccc(-c3cc4ccccc4oc3=O)c2)ccc1Br | 84* | 0 | 9407 | -3 | 33 | 5
Cc1ccc(C(=O)NNC(=O)CSc2nnc(-c3ccncc3)n2-c2ccc(C)cc2)cc1 | · | 2 | 20719* | -7 | 23 | 2
CCc1nc2ccc(C(=O)NC3CCN(Cc4ccccc4)CC3)cn2c1N(C)Cc1ccc(N(C)C)cc1 | · | 0 | 2956 | 1 | · | -3
CN1CCN(c2ccc(C(CC(N)=O)NC(=O)Cc3cccc4ccccc34)cc2[N+](=O)[O-])CC1 (stereo not drawn) | -34 | 0 | 4010 | -7 | 17 | -7
CCc1ccccc1Nc1nc(N)nc(COC(=O)c2cccn2C)n1 | -3 | -1 | 21076* | 0 | 32 | -5
N#Cc1sc2nc(-c3cccs3)cc(-c3ccc(Cl)cc3)c2c1N | -8 | ? | 16199* | 12 | 26 | 2
CCn1c(SCC(=O)NCc2ccccc2)nc2ccccc2c1=O | -10 | 0 | 9096 | 0 | 17 | 0
O=S1(=O)CC(N2CCCC2)CN1Cc1cn(Cc2cccc(C(F)(F)F)c2)nn1 (stereo not drawn) | · | 0 | 5007 | -5 | · | 2
Cc1cc(C)nc(SCC(=O)NC2=NN=C(c3ccc(Br)cc3)CS2)n1 | -27 | ? | 24625* | -3 | 6 | -7
COc1ccc(C)cc1NC(=O)c1cc2ccccc2o1 | 6 | ? | 23609* | -6 | 18 | -4
O=C1C2(CCCC13COC(c1ccc(O)cc1)OC3)COC(c1ccc(O)cc1)OC2 (stereo not drawn) | 5 | · | · | · | 10 | ·
CCc1cc(C(=O)OC)c(NC(=O)CC2Nc3cc(C)c(C)cc3NC2=O)s1 (stereo not drawn) | 153* | 1 | 9492 | -2 | 21 | 2
CC(=O)c1ccc(NC(=O)CSCCO)cc1 | -1 | 0 | 19947* | -5 | 0 | -1
CCC(O)(Cc1ccccn1)Cc1ccccn1 | 6 | 0 | 3966 | 2 | · | 1
O=C(Cn1cccc1)Nc1ccc(OC(F)(F)F)cc1 | 7 | 4 | 21063* | 1 | 15 | 4
CC(C)c1nc(SCC(=O)N2CCCC2)c2ccccc2n1 | -10 | ? | 22830* | 0 | -5 | 1
COc1ccccc1Cc1c(C2CCCCC2)nc2ccc(Cl)cn12 | · | 2 | 6421 | 3 | · | -8
COC(=O)N/N=C/c1ccc(-c2cc(Cl)ccc2Cl)o1 | 5 | 0 | 1976 | -2 | 43 | -9
CCC(C)(C(=O)NC1CCCCC1)N(C(=O)CNC(C)=O)c1c(C)n(C)n(-c2ccccc2)c1=O (stereo not drawn) | 0 | 1 | 3852 | -3 | -5 | -6
